According to ChEMBL document CHEMBL3988442, “University of Dundee, Small-Polar-MMV Screening Library” (2021):
Out of some 48,000 compounds screened, about 13,000 (27%) showed an effect of 50% or more. Some of the results follow.

tested on: Wolbachia pipientis; assay: Anti-Wolbachia Cell-Based Screen; type: functional; design: scale not given: in the data most compounds retested in dose-response had high values; settings: 5 µM

| SMILES | Percent Effect [%] |
| --- | --- |
| Cc1cnc(C(=O)N2CCC(C(=O)c3cc(F)ccc3F)CC2)cn1 | 134 |
| OCC1(CC2CC2)CCCN(Cc2cnc(N3CCOCC3)nc2)C1 (stereo not drawn) | 1.203 |
| CCC/C=C/c1ccc(CN2CCCC2)cn1 | -3.861 |
| CC(C)C(=O)NC1CCCN(C(=O)c2cc3ccccc3cc2O)C1 (stereo not drawn) | 101.9 |
| CCC(O)(CNCc1ccncc1)c1ccc(Br)cc1 (stereo not drawn) | 15.97 |
| Cc1cc(-c2ccc(=O)n(CCNC(=O)C3CC3)n2)c(C)o1 | 72.81 |
| CC(C)c1ccc(CNC(C)c2ccc(S(=O)(=O)N(C)C)cc2)cc1 (stereo not drawn) | 1.332 |
| CCOc1ccccc1C(C(=O)O)N(C)Cc1cc(C)[nH]n1 (stereo not drawn) | 105.4 |
| CSCC(=O)Nc1nccn1Cc1ccc(Br)cc1 | -2.171 |
| O=S(=O)(c1ccccc1)N1CCCC(Cn2cncn2)C1 (stereo not drawn) | -7.569 |
| Cc1ccc(S(C)(=O)=O)cc1C(=O)N(C)Cc1ccco1 | 9.899 |
| O=C(NCc1cccs1)[C@H]1CC[C@@H]2[C@@H](CCN2c2ncccn2)O1.O=C(O)C(F)(F)F | 16.99 |
| CN1C(=O)CO[C@H](c2ccc(NC(=O)Nc3ccccc3)cc2)[C@H]1CO | -13.1 |
| CCn1cc2c(n1)CN(S(=O)(=O)c1ccc(C)cc1)CC2COC (stereo not drawn) | -1.212 |
| Cc1cc(C)n(CC2CN(Cc3nc(-c4ccoc4)no3)CCO2)n1 (stereo not drawn) | 9.322 |
| CC(C)n1cnc2c(N3CCCC3)nc(C3CCNCC3)cc21.Cl.Cl | -3.823 |
| O=C(c1cc(C2CCCCN2CCO)n[nH]1)N1CCOCC1.O=CO (stereo not drawn) | 127.4 |
| Cc1ccn2cc(C(=O)N3CCCC3c3c(C)nn(C)c3C)nc2c1 (stereo not drawn) | 3.405 |
| CCC1CN(c2cnn(C)c(=O)c2Cl)CCO1 (stereo not drawn) | 22.68 |
| COc1cc(CNCC2CNc3ccnn3C2)ccn1 (stereo not drawn) | 104.7 |
| Cc1noc(CN2CC(=O)N(C)c3ccccc3C2=O)n1 | 12.92 |
| COCCOCCNc1cncc(Br)c1 | -4.495 |
| Cc1cc(C(=O)NC(C)CC(=O)c2cccs2)n(C)n1 (stereo not drawn) | 104.4 |
| Cc1cc(N2CCN(Cc3ccsc3)C(CCO)C2)nc(N)n1 (stereo not drawn) | 18.89 |
| CCc1ccc(C(C)NC(=O)c2ccc(CS(C)(=O)=O)o2)cc1 (stereo not drawn) | -17.56 |
| FC(F)Oc1ccc(CN2CCOC3(CCOCC3)C2)cc1Cl | 7.261 |
| COC1CCN(C(=O)C2CC(=O)N(c3ccccc3Br)C2)CC1 (stereo not drawn) | -10.75 |

| SMILES | Percent Effect [%] |
| --- | --- |
| CCC(=O)N1C[C@@H](C(=O)NC)[C@H](c2ccnc(N3CCCC3)n2)C1.Cl | 103.8 |
| Nc1ccnc(-c2cc(NC3CCNCC3)nc3[nH]ccc23)c1 | 10.25 |
| O=C(O)C(F)(F)F.O=S(=O)(C1CC1)N1CC[C@]2(C[C@@H](Oc3ccccn3)CO2)C1 | -7.855 |
| COc1ccc(CCNC(=O)NC2CCCC2)cc1OC | 1.175 |
| CC(C)C1CN(C(=O)c2ccc3nccnc3c2)CCS1 (stereo not drawn) | -6.684 |
| CCCN(CC(=O)N(C)C)C(=O)c1ccc(-c2nc(C)cs2)cc1 | 106.6 |
| NC(=O)CCS(=O)(=O)Cc1ccc(OCC(F)(F)F)cc1 | -2.639 |
| CCc1cc(CNC(=O)N2Cc3ccccc3N(C)CC2C)[nH]n1 (stereo not drawn) | 5.505 |
| O=C(c1ccc(-c2cnco2)cc1)N1CCC(Nc2cccnn2)CC1 | 107 |
| Cc1noc(C)c1CS(=O)(=O)Cc1nc(C2CC2)no1 | -5.953 |
| CC(C(=O)Nc1cccc(F)c1)N(C)CCN1CCOCC1 (stereo not drawn) | 11.62 |
| Cc1nc2c(c(C)c1CC(=O)NC(C)c1ccccc1)c(=O)[nH]n2C (stereo not drawn) | -24.46 |
| Cc1nc(CN(C)C2CCN(CC3CCCCC3)C2)no1 (stereo not drawn) | 12.52 |
| CC(C)N(Cc1ccccc1)Cc1nnsc1Cl | 2.332 |
| Cc1nn(C)c(N2CCOCC2)c1CNCc1ccccc1CO | 115.8 |
| O=C1CC[C@H]2CN(c3ncc(F)cn3)CC[C@H]2N1CCc1ccccn1 | -8.563 |
| Cc1cc(C2CCCN2Cc2ccc(S(=O)(=O)N(C)C)o2)on1 (stereo not drawn) | 125.1 |
| NCC(c1ccc(Cl)cc1)N1CCc2sccc2C1 (stereo not drawn) | 85.2 |
| N#CC1(NC(=O)c2nccc3ccccc23)CCC1 | 2.644 |
| Cc1nc(CN2C(=O)C[C@@H]3[C@@H]2CCN3C(=O)C2CCOCC2)cs1 | 6.269 |
| O=C(Cc1ccc(Cl)cc1)N1CCC(O)(C(F)(F)F)C1 (stereo not drawn) | -18.33 |
| Cc1ccc(CN2CCC(Cc3nnc(CO)n3C)CC2)cc1C | -13.27 |
| O=C(c1cnc(Nc2ccccc2)nc1)N1CCC2(CCNCC2)CC1 | 2.873 |
| Cc1ccc(-c2n[nH]cc2CN(Cc2nccn2C)C(C)C)cc1C | -8.138 |
| O=S1(=O)COCCN1Cc1ccc(Cl)c(Cl)c1 | 174.3 |
| CCc1ccc(CN2CCC(=O)N(CC3CC3)C(C(C)C)C2)nc1 (stereo not drawn) | -6.583 |
